Only some compounds are listed: those with a hit (about 2.1% of all), similar ones and a draw of the others.
ARNT TACC3 PPI: disruptors of ARNT/TACC3 protein interaction, primary screen, biochemical, AlphaScreen, single concentration; Transforming acidic coiled-coil-containing protein 3 (Homo sapiens), Q9Y6A5; AlphaScreen His-ARNT PAS-B/GST-TACC3 binding, luminescence; TACC3 fragment carries E629A point mutation; inhibition, % at 9.99 µM; hit rate 0.66% among 390,000; AID 623870, 2012;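 active = mean inhibition of replicates at least 50% and at least half of replicates each reaching 50%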;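 also: 0% = complete ARNT plus TACC3 wells and 100% = ARNT alone without TACC3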
CFTR F508del cor: F508del CFTR correction, initial screen, CFBE line, single point; CFBE cells, YFP halide quenching; stimulated with forskolin plus potentiator P3; % fluorescence drop versus neutral controls; activity (quench increase), % at 7.58 µM; hit rate 0.36% among 350,000;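 active = mean added fluorescence quench of at least 8% versus neutral control, with both replicates also reaching 8%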;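 also: cells transiently co-express mutant CFTR-F508del with the halide-sensitive YFP; corrector assay measuring rescue of mutant channel to the surface after 24 h compound exposure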
ERAP1 HTS inh: human ERAP1 aminopeptidase inhibitors, primary screen, biochemical, single point, plate reader; hit rate 0.15% among 340,000; Endoplasmic reticulum aminopeptidase 1 (Homo sapiens), Q9NZ08; AID 652197, 2013; recombinant ERAP1, Leu-AMC fluorescence, 60 min; inhibition, % at 10.7 µM;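 active = mean replicate inhibition of at least 30%, or all replicates individually reaching that 30% level; inactive = mean below 30% and not every replicate reaching it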;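 also: 0% = neutral control wells and 100% = L-leucinethiol positive control wells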
Target sequence (Q9NZ08 whole entry, looked up): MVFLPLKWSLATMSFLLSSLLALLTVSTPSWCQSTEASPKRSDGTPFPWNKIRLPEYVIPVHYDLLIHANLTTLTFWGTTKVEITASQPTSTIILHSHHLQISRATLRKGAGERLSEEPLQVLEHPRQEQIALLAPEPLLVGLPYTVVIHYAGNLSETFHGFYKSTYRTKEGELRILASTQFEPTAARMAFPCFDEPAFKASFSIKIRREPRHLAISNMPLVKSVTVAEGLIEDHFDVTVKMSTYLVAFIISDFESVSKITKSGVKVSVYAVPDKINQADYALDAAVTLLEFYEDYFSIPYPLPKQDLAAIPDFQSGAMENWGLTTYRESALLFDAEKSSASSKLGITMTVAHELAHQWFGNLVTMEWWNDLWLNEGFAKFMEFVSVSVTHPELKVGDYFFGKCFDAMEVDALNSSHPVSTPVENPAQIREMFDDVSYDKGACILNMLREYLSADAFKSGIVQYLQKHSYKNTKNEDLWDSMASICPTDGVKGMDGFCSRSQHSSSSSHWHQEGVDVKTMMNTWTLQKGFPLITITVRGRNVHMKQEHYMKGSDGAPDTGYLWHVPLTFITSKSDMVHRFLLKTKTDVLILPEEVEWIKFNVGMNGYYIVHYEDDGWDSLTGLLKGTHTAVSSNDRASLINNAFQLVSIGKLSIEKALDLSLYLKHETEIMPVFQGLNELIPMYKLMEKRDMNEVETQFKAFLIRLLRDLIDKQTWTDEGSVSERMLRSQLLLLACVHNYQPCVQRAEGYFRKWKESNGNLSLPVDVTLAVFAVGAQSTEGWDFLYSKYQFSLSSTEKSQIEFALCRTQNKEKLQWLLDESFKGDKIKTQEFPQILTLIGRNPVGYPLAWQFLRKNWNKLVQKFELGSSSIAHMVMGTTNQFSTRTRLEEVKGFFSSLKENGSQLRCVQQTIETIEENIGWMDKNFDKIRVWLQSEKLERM
Ecoli rRNA inh: reduced GFP signal of wild-type E. coli, primary screen, bacterial rRNA inhibitor project, GFP/RFP fluorescence, OD600, single point | E. coli WT GFP vs humanized-ribosome RFP mutants, 24 h; hits give low values; DMSO median 0, no signal -100 | GFP signal change (wild-type ribosome), % (no concentration beside the values) | hit rate 1.6% among 350,000;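 active = significant combined selectivity score with lowered wild-type GFP, culture density cut under 30%, mutant RFP and density less affected; inactive = any of these conditions unmet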
PvdQ acylase: P. aeruginosa PvdQ acylase inhibitors, primary screen, biochemical, fluorescence, plate reader and imaging, single point; AID 488965, 2010; inhibition, % at 10 µM; purified PvdQ acylase; hit rate 0.063% among 340,000; PvdQ acylase [Pseudomonas aeruginosa LESB58]; in the data active = inhibition above about 30%, passing the limit was not always enough;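 also: 0% = vehicle neutral wells and 100% = reference inhibitor wells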
ARNT Alpha ctr: AlphaScreen signal interference compounds, dose response, artefact control for ARNT-TACC3 interaction inhibitor project, biochemical, luminescence, cherry-pick; shares compounds with ARNT TACC3 PPI; His-ARNT PASB-GST AlphaScreen artifact counter-screen; hit rate 50% among 1,200; AC50, µM (titrated, usually from 68 µM), inactives show at the highest dose activity change, negative = signal decrease;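 active = every separate test run was called active for a drop in luminescence, with AC50 within twice the top valid dose, actives reach about 71 µM in these data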
An asterisk follows results filed as active.

What do the screens show for `CCN1[C@@H]2Cn3c(ccc(C4=CCCCC4)c3=O)[C@H]1[C@@H](C(=O)N1CCc3ccccc3C1)[C@@H]2CO`?
ARNT TACC3 PPI: 12.2; CFTR F508del cor: 0.4; ERAP1 HTS inh: 2.0; Ecoli rRNA inh: 0.6

What do the screens show for `CCN(C(=O)CSc1nccn1C)c1cccc2ccccc12`?
ARNT TACC3 PPI: 68.2*; CFTR F508del cor: 1.6; ERAP1 HTS inh: 0.6; Ecoli rRNA inh: 6.8; PvdQ acylase: -12.6; ARNT Alpha ctr: 2.7%

Results for COc1ccccc1NC(=O)CSc1n[nH]c(-c2ccccn2)n1 ?
ARNT TACC3 PPI: 60.7*; CFTR F508del cor: -0.3; ERAP1 HTS inh: 0.9; Ecoli rRNA inh: -18.9; PvdQ acylase: 3.5; ARNT Alpha ctr: 11.1µM*

Results for O=C(CSc1n[nH]c(-c2ccccn2)n1)Nc1ccccc1 ?
ARNT TACC3 PPI: 61.6*; CFTR F508del cor: 1.1; ERAP1 HTS inh: -3.2; Ecoli rRNA inh: -32.2; PvdQ acylase: -11.8; ARNT Alpha ctr: 7.74µM*

What do the screens show for `Cc1ccc(C)c(CSc2ccc3nnc(-c4ccccn4)n3n2)c1`?
ARNT TACC3 PPI: 54.6*; CFTR F508del cor: -5.0; ERAP1 HTS inh: -3.9; Ecoli rRNA inh: -24.5; PvdQ acylase: -0.8; ARNT Alpha ctr: -11.1%

How did Cc1cc(-c2n[nH]c(=S)n2/N=C/c2cccs2)n[nH]1 do in these assays?
ARNT TACC3 PPI: -4.8; ERAP1 HTS inh: 6.4; PvdQ acylase: -0.6

Results for C[C@@H]1CN([C@@H](C)CO)C(=O)c2cc(C3=CCCCC3)cnc2O[C@@H]1CN(C)Cc1ccc(C(=O)O)cc1 ?
ARNT TACC3 PPI: -4.4; CFTR F508del cor: -0.7; ERAP1 HTS inh: -1.3; Ecoli rRNA inh: -0.4

How did C[C@H](CO)N1C[C@H](C)[C@@H](CN(C)CC2CCCCC2)Oc2ccc(NS(=O)(=O)c3ccccc3)cc2C1=O do in these assays?
ARNT TACC3 PPI: -3.6; CFTR F508del cor: 1.3; ERAP1 HTS inh: -3.7; Ecoli rRNA inh: 0.5

How did CN(C)S(=O)(=O)N1CCN(S(=O)(=O)c2ccc(F)cc2)CC1 do in these assays?
ARNT TACC3 PPI: 50.7*; PvdQ acylase: 9.4; ARNT Alpha ctr: -0.1%

Results for C[C@@H](Nc1nc(-c2ccccn2)nnc1-c1ccccc1)C1CCCCC1 ?
ARNT Alpha ctr: 4.26µM*

Results for COCC(=O)Nc1ccc2c(c1)C(=O)N(C)C[C@H](OC)[C@@H](C)CN(C(=O)NC(C)C)[C@@H](C)CO2 ?
ARNT TACC3 PPI: -2.9; CFTR F508del cor: 2.1; ERAP1 HTS inh: 0.6; Ecoli rRNA inh: -1.9

Results for CN(C)CCCN(C(=O)c1ccc(C(=O)c2ccccc2)cc1)c1nc2c(F)cccc2s1 ?
ARNT TACC3 PPI: 20.9; CFTR F508del cor: -0.3; ERAP1 HTS inh: -1.5; Ecoli rRNA inh: -36.8; PvdQ acylase: -1.9

Results for C[C@H](Nc1nc(-c2ccccn2)nnc1-c1ccccc1)C1CCCCC1 ?
ARNT Alpha ctr: 2.56µM*

How did N#C[C@@H]1[C@@H](c2ccc(-c3ccc(F)cc3)cc2)[C@H](CO)N1c1nc(-c2ccccc2)cs1 do in these assays?
ARNT TACC3 PPI: 56.2*; CFTR F508del cor: -3.2; ERAP1 HTS inh: 1.8; Ecoli rRNA inh: -3.6; ARNT Alpha ctr: 58µM*

Results for O=C(O)c1cc(C2CC2)nn1-c1ccccc1 ?
ARNT TACC3 PPI: -1.5; ERAP1 HTS inh: -1.9; Ecoli rRNA inh: -5.7; PvdQ acylase: -9.1

How did O=C(N/N=C/c1cc(Br)ccc1OC(=O)c1ccc(Br)cc1)c1ccncc1 do in these assays?
ARNT TACC3 PPI: 61.1*; CFTR F508del cor: -0.6; ERAP1 HTS inh: 2.1; Ecoli rRNA inh: -9.7; PvdQ acylase: -1.5; ARNT Alpha ctr: 56.4µM*

How did O=C(Cc1ccccn1)NCC[C@@H]1CC[C@H](NC(=O)CN2CCOCC2)[C@@H](CO)O1 do in these assays?
ARNT TACC3 PPI: 4.1; CFTR F508del cor: 1.6; ERAP1 HTS inh: 1.7; Ecoli rRNA inh: 0.6

How did COc1ccc(NC(=O)CSc2n[nH]c(-c3ccccn3)n2)cc1 do in these assays?
ARNT TACC3 PPI: 58.5*; CFTR F508del cor: 0.9; ERAP1 HTS inh: -6.5; Ecoli rRNA inh: -20.4; PvdQ acylase: 12.6; ARNT Alpha ctr: 6.92µM*

Results for O=C(N/N=C/c1cc([N+](=O)[O-])ccc1O)c1ccncc1 ?
ARNT TACC3 PPI: 56.6*; CFTR F508del cor: -1.0; Ecoli rRNA inh: 2.3; PvdQ acylase: -14.5; ARNT Alpha ctr: 12.4µM*

What do the screens show for `C[C@@H]1CCCCO[C@@H](CN(C)C(=O)NC2CCCCC2)[C@H](C)CN([C@@H](C)CO)C(=O)c2cc(NC(=O)Nc3ccc4c(c3)OCO4)ccc2O1`?
ARNT TACC3 PPI: 12.5; CFTR F508del cor: 0.2; ERAP1 HTS inh: -0.3; Ecoli rRNA inh: 0.7

How did C[C@H](CO)N1C[C@H](C)[C@@H](CN(C)C(=O)Nc2ccc(F)cc2)Oc2ccc(NS(=O)(=O)c3ccc(Cl)cc3)cc2C1=O do in these assays?
ARNT TACC3 PPI: 4.9; CFTR F508del cor: -0.3; ERAP1 HTS inh: -3.4; Ecoli rRNA inh: 4.1

What do the screens show for `Cc1noc(C)c1S(=O)(=O)Nc1ccc2c(c1)C(=O)N([C@H](C)CO)C[C@@H](C)[C@@H](CN(C)C(=O)Nc1ccccc1)OCCCC[C@@H](C)O2`?
ARNT TACC3 PPI: 0.3; CFTR F508del cor: -2.3; ERAP1 HTS inh: 0.2; Ecoli rRNA inh: 2.3

Results for O=C(C[C@@H]1CC[C@H]2[C@@H](COC[C@@H](O)CN2C(=O)Nc2cc(Cl)cc(Cl)c2)O1)N1CCOCC1 ?
ARNT TACC3 PPI: -11.4; CFTR F508del cor: -0.2; ERAP1 HTS inh: 1.4; Ecoli rRNA inh: -50.0

How did COc1ccc(CN(C)C[C@@H]2Oc3ccc(N(C)C)cc3CC(=O)N([C@@H](C)CO)C[C@@H]2C)cc1 do in these assays?
ARNT TACC3 PPI: -6.8; CFTR F508del cor: 1.3; ERAP1 HTS inh: -1.6; Ecoli rRNA inh: 0.4

Results for CC(=O)C1=C(C)N(CC(C)C)C(=S)NC1c1cccc(Cl)c1 (stereo not given) ?
CFTR F508del cor: 3.0; ERAP1 HTS inh: -1.8; Ecoli rRNA inh: -31.9

How did C[C@H](CO)N1C[C@H](C)[C@@H](CN(C)Cc2ccc(Cl)c(Cl)c2)Oc2ccc(NC(=O)CCC(F)(F)F)cc2C1=O do in these assays?
ARNT TACC3 PPI: 7.4; CFTR F508del cor: 1.5; ERAP1 HTS inh: 1.7; Ecoli rRNA inh: -3.3

What do the screens show for `O=C(NN=Cc1c(O)ccc2ccccc12)c1ccncc1`?
ARNT TACC3 PPI: 56.3*; CFTR F508del cor: 6.1; ERAP1 HTS inh: 1.3; Ecoli rRNA inh: -47.9; PvdQ acylase: 2.7; ARNT Alpha ctr: 49.1µM*

What do the screens show for `CC(C)NC(=O)N[C@@H]1CC[C@H](CC(=O)O)O[C@H]1CO`?
ARNT TACC3 PPI: 2.2; CFTR F508del cor: -3.2; ERAP1 HTS inh: -1.2; Ecoli rRNA inh: -1.1
